Experimental data as given in PubChem BioAssay AID504725 (Broad Institute, 2011).
Results with a measured potency or affinity are listed apart. Active and inactive are the calls of the source. No rule for the calls is given here.

biological target: KSHV LANA C-terminal domain (residues 932-1162) binding to LBS DNA (UniProt O40947); test: inhibitors of C-LANA binding to LBS DNA, dose response, biochemical, fluorescence polarization, cherry-picked samples (AID 504725); settings: MBP-C-LANA / FAM-LBS DNA fluorescence polarization, percent change from plate compound-well median; series mostly up to 35 µM; activity change, negative = inhibition: at the top concentration

Row | Structure (SMILES) | activity change, negative = inhibition
1 | O=[N+]([O-])c1cc(-n2cnnn2)ccc1N1CCC(Cc2ccccc2)CC1 | -0.279% (inactive)
2 | Cc1cc(NC(=O)CSc2nnc(COc3cccc(C)c3C)n2C)no1 | 0.641% (inactive)
3 | Cc1cc(NC(=O)CCC(=O)N(CCC(C)C)C(C(=O)NC2CCCC2)c2cccnc2)no1 (centres undefined) | -2.56% (inactive)
4 | CSCCC(NC(=O)c1ccccc1Cl)C(=O)N1CCCC(C)C1 (centres undefined) | 0.532% (inactive)
5 | COc1ccc(C2(CNC(=O)CCC(=O)O)CCCC2)cc1OC | -1.65% (inactive)
6 | COc1ccc(OCC(=O)N2CCN(c3cccc(C(F)(F)F)c3)CC2)cc1 | 2.95% (inactive)
7 | O=C(C1CCCO1)N1CCN(c2ncccn2)CC1 (centres undefined) | -1.29% (inactive)
8 | Cc1ccc(-c2nnn(CC(=O)NC3CCN(Cc4ccccc4)CC3)n2)cc1 | -2.48% (inactive)
9 | FC(F)(F)c1nnc(-c2ccccc2)nc1N1CCCC1 | 1.81% (inactive)
10 | O=C(COc1cccc(F)c1)Nc1nc(-c2cccnc2)cs1 | 3.12% (inactive)
11 | C/C(=N\Nc1nc2c(s1)CCCC2)c1ccc(Cl)cc1 | 3.37% (inactive)
12 | COc1cccc(NC(=O)CN(C)C(=O)c2cc3ccccc3cc2OC)c1 | 1.7% (inactive)
13 | O=C(OCc1ccccc1)N1C=CC2CC1c1c(Cl)cccc12 (centres undefined) | 0.553% (inactive)
14 | O=C(O)c1ccccc1NS(=O)(=O)c1ccc(N/N=C/c2ccc(O)c(O)c2)c([N+](=O)[O-])c1 | -16.6% (inactive)
15 | COc1cccc(OCCNc2ccc([N+](=O)[O-])cn2)c1 | 2.33% (inactive)
16 | CS(=O)(=O)c1cccc(C(=O)Oc2ccccc2)c1 | 3.42% (inactive)
17 | CCN(CC)S(=O)(=O)N1CCN(S(=O)(=O)N2CCOCC2)CC1 | -1.93% (inactive)
18 | COc1cccc(OC)c1C(=O)Nc1cc(C)on1 | 1.95% (inactive)
19 | CC(C)c1ccc(NC(=O)Cn2c(=O)oc3cccnc32)cc1 | 1.09% (inactive)
